# Screening data deposited in PubChem BioAssay by National Center for Advancing Translational Sciences (NCATS).
# FLuc counter: qHTS profiling assay for firefly luciferase inhibitor/activator using purifed enzyme and Km concentrations of substrates (counterscreen for miR-21 project) | 360,000 compounds, 6.9% hits | Potency, µM (titrated, usually from 57.5 µM), without a hit: top-dose activity change, negative = inhibition, actives largely listed as inhibitors | AID 588342, 2011 | purified FLuc, Km substrates, luminescence inhibition;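 note: plate controls were vehicle for no effect and reference inhibitor for full effect; nearly all actives have a fitted effect of over 55% in size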
# Target sequence (P08659 whole entry, looked up): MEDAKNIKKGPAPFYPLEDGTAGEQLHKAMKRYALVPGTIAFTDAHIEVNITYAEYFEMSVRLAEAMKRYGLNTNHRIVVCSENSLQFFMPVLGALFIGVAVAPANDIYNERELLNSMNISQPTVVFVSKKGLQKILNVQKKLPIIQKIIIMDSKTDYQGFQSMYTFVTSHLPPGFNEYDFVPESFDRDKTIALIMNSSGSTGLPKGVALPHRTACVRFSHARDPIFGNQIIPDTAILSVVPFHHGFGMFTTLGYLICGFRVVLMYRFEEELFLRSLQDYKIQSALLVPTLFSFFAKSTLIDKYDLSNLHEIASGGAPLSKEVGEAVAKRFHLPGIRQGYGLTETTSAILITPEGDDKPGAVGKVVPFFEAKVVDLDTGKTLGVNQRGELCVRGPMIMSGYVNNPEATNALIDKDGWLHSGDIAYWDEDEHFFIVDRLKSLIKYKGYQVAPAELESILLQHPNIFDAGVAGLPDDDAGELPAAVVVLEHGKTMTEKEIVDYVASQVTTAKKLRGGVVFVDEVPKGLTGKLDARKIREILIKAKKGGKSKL
#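 Biochemical qHTS of compounds, final roughly 60 µM downward over six points, against 10 nM purified firefly luciferase using Km concentrations of substrates (10 uM D-luciferin, 10 uM ATP) in Tris acetate pH 7.5 buffer; luminescence output.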
# Rab9 promoter act: qHTS Assay for Rab9 Promoter Activators; Huh7 Rab9 promoter-luciferase reporter, luminescence, 24 h; 320,000 compounds, 2.8% hits; Potency, µM (series often up to 9.22 µM), without a hit: at the highest dose activation, negative = inhibition, actives largely listed as activators; note: % of control where 0% means no effect; nearly all actives have a fitted effect of over 60% in size
#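 Huh7 reporter line, Rab9 promoter upstream of luciferase. Compound exposure 24 h at 37 °C in reduced-serum medium with 10% FBS. Read-out: luminescence.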
# NPC1 prom act: qHTS Assay for NPC1 Promoter Activators; Huh7 NPC1 promoter luciferase reporter, 24 h; Potency, µM (titrated, usually from 9.22 µM), for the others: top-dose activation, most hits filed as activators; 320,000 compounds, 2.4% hits; AID 485313, 2010; note: % of control where 0% means no effect; nearly all actives have a fitted effect of over 60% in size
#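 In 1536-well qHTS, Huh7 cells harboring an NPC1 promoter–luciferase construct received compound for 24 h; activation was quantified by luminescence following luciferase reagent addition.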
# SMN2 splice enh: qHTS Assay for Enhancers of SMN2 Splice Variant Expression. HEK293 SMN2-luciferase splicing reporter, luminescence, 30-36 h. Potency, µM (top dose mostly 46.1 µM), for the others: at the highest dose activity change, positive = activation, actives largely listed as activators. 210,000 compounds, 2.8% hits. AID 1458, 2008; note: % of control where 0% means no effect; nearly all actives have a fitted effect of over 55% in size
#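 qHTS luciferase splicing reporter: luminescence rises when SMN2 exon 7 is included in transfected HEK293 cells. Compound exposure lasted 30-36 h at 37C, with 4.5 mM final sodium butyrate as control, followed by a ONE-Glo read.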
# Luc counter: Counterscreen for Luciferase (Kinase-Glo TM) Inhibition | Luciferin 4-monooxygenase (Photuris pensylvanica), Q27757 | Kinase-Glo luciferase, ATP luminescence, 8 min | Potency, µM (doses to about 38.3 µM), without a hit: at the top dose activity change, negative = inhibition, usual class: inhibitors | 200,000 compounds, 0.28% hits | AID 1379, 2008; note: % is set by controls: 0 for no effect and ±100 for the full control effect; nearly all actives have a fitted effect of over 60% in size
#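 Luminescence was the read-out, taken after 8-minute incubation at ambient temperature. Luciferase turned over luciferin with 10 uM ATP in imidazole pH 7.2 buffer containing KCl, MgCl2, Tween 20 and BSA.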
# Starred values were filed as active, the others as inactive; ? = inconclusive; · = not tested or not shown; [ ] = remark or other dose. Only some compounds are listed: those with a hit (about 7.3% of all), similar ones and a draw of the others. Calls come from the whole dose curve; as a rule, active = well fitted curve in the direction sought with a large enough effect; inconclusive = small, poorly fitted or top-dose-only effect, or another doubt; inactive = no such curve, though single readings can be large; an effect the other way counts as inactive or inconclusive. Potency is the fitted concentration of half-maximal effect.
SMILES,FLuc counter,Rab9 promoter act,NPC1 prom act,SMN2 splice enh,Luc counter
CN(Cc1c(F)cccc1Cl)C(=O)CNC(=O)c1cccs1,?,?,4µM*,·,·
O=C(NCCc1ccccc1)C1=COCCO1,17µM*,3.2µM*,2.5µM*,·,·
N/C(=N\OC(=O)COc1ccc2ccccc2c1)c1ccccn1,?,22%,13%,-4%,-1%
COc1ccccc1CN1CC(C(=O)NCc2c(F)ccc(C)c2F)CCC1=O (stereo not drawn),30µM*,?,?,·,·
CC(=O)Nc1cccc(NC(=O)c2cccc(-c3ccc(O)cc3)c2)c1,9.5µM*,10%,6%,·,·
CCOc1ccccc1CNC(=O)CCc1c(C)nn(-c2ccc(N3CCCC3)nn2)c1C,-11%,·,·,·,·
Cc1cc2ccccc2n1CCNC(=O)c1cc(C(F)(F)F)cc(C(F)(F)F)c1,-6%,·,·,5%,·
O=C(Nc1nnc(SCc2ccc(F)cc2)s1)C1=COCCO1,-17%,19%,13%,·,·
CCOc1cc(NC(=S)NCC2CCCO2)c(OCC)cc1NC(=O)c1ccc(C)cc1 (stereo not drawn),-4%,9%,1%,2%,2%
COc1ccc(NC(=O)CO/N=C(\C)c2cccs2)cc1,-19%,-2%,-1%,-4%,0%
Nc1ccc2oc(-c3ccc4nc[nH]c4c3)nc2c1,1.9µM*,?,?,13µM*,-16%
CC1=NOC(=O)/C1=C\c1ccc(-c2ccc(Cl)cc2Cl)o1,5.4µM*,-2%,-13%,-7%,-8%
Cc1ccnc(NC(=O)CCCc2ccccc2)c1,24µM*,?,?,?,-2%
Cc1cc(/C=C(\C#N)C(=O)Nc2ccccc2)c(C)n1-c1ccc2c(c1)OCO2,11µM*,1%,6%,-14%,0%
Cc1cc(C(=O)COc2cccnc2[N+](=O)[O-])c(C)n1-c1ccccc1,2.7µM*,-3%,3%,-43%,-4%
O=C1NN(c2ccccc2)C(=O)/C1=C/c1cccs1,19µM*,-10%,-4%,3%,-4%
Brc1ccc2oc(-c3ccn[nH]3)cc2c1,3µM*,2.5µM*,2.2µM*,·,·
CCCn1c2ccccc2c2cnn(CC(=O)N3CCCC(C)C3)c(=O)c21 (stereo not drawn),3%,·,·,·,·
Cn1cc(/C=N/NC(=O)c2cccc([N+](=O)[O-])c2)c2ccccc21,-2%,-10%,7%,2%,1%
CC(C)Nc1nnc(SCC(=O)Nc2ccc3c(c2)C(=O)c2ccccc2C3=O)s1,?,3.5µM*,?,14µM*,2%
Nc1cccc(/C=C/c2ccncc2)c1,17µM*,25%,?,·,·
COc1ccc(/C=N/Nc2nc(C)cc(-c3ccccc3)n2)c(OC)c1,?,-2%,-4%,·,·
O=C(c1cccc(Cl)c1)N(Cc1ccco1)Cc1ccccc1Cl,-16%,·,·,-25%,·
Cc1ccc(C)c(/C=N/Nc2nc3ccccc3c(=O)n2O)c1,13µM*,2%,6%,·,·
O=C(Oc1ccc(/C=N/Nc2ccccc2)cc1)c1ccccc1,?,7%,20%,-17%,-2%
SMILES,FLuc counter,Rab9 promoter act,NPC1 prom act,SMN2 splice enh,Luc counter
COc1cc(/C=C/c2ccccc2)oc(=O)c1,·,·,·,8.9µM*,·
Cc1nn(C)cc1/C=C/C(=O)c1ccccc1,1.5µM*,?,?,19%,-20%
C=CCN1C(=O)C(CC(=O)O)S/C1=N/N=C/c1ccc(N(CC)CC)cc1 (stereo not drawn),21µM*,-2%,3%,·,·
C=C1C=C(C(F)F)n2ncc(C(=O)NCc3ccccc3C(F)(F)F)c2N1,-1%,·,·,·,·
Cc1[nH]c2ccccc2c1/C=N/Nc1nc(Nc2ccccc2)nc(N2CCOCC2)n1,4.8µM*,0%,13%,-8%,-2%
O=C(O)COc1ccc(NC(=O)c2ccc3c(c2)C(=O)N(Cc2ccccc2)C3=O)cc1,17µM*,-5%,-1%,·,·
O=C(CN1CCOCC1)Nc1scc2c1c(=O)oc1ccccc12,-8%,-4%,-1%,·,·
Cc1c(Cl)cccc1NC(=O)Nc1c[nH]c(=O)[nH]c1=O,-7%,·,·,·,·
Cc1ccc2nc(-c3ccc(NC(=O)CSc4nc(N)cc(=O)[nH]4)cc3)sc2c1,3.4µM*,2.8µM*,2.8µM*,·,·
CCOC(=O)c1c(C)[nH]c(C)c1S(=O)(=O)N1CCCC(C(=O)NCc2cccc(OC)c2)C1 (stereo not drawn),6%,·,·,·,·
O=C(/C=C/c1ccccc1[N+](=O)[O-])Nc1cccnc1,15µM*,2.8µM*,?,14µM*,-1%
CN(Cc1ccccc1)C(=O)CSc1nc(-c2ccc(F)cc2)cc(C(F)(F)F)n1,-10%,·,·,2%,·
c1ccc2c(Oc3ccc4c(c3)OCO4)nncc2c1,6µM*,0.63µM*,1.3µM*,10µM*,-13%
Oc1ccc(/C=N/N=C/c2ccc(O)cc2)cc1,7.6µM*,-15%,-2%,-4%,-1%
O=C(/C=C/c1ccc(Cl)c(Cl)c1)NC1=NCCS1,?,2.2µM*,2.8µM*,15%,4%
CC(=O)Nc1nc2c(C)cc(NC(=O)C3CCCCC3)cc2s1,·,1.8µM*,2.2µM*,·,·
O=C(OCc1nc2ccccc2s1)C1CCN(C2=NS(=O)(=O)c3ccccc32)CC1,11µM*,?,7%,18%,-4%
COc1cc(C(CC(=O)Nc2cc(C)ccc2C)N2Cc3ccccc3C2=O)cc(OC)c1OC (stereo not drawn),0%,·,·,·,·
Cc1nc(NC(=O)c2ccc(Br)o2)sc1C,7.6µM*,?,?,?,?
COC(=O)c1ccccc1NC(=O)c1oc2ccc3c(c2c1C)C(=O)CC(C)(C)O3,5.4µM*,·,·,·,·
c1ccc2c(c1)Cc1cc(CN3CCOCC3)ccc1-2,9.5µM*,?,4µM*,14µM*,4%
CC(C)(C)S(=O)(=O)c1cnc2c(-c3ccsc3)cnn2c1N,-9%,?,?,?,1%
O=C(Nc1ccc(NC(=O)c2ccco2)nc1)c1cccc(F)c1,5.4µM*,3.2µM*,0.89µM*,·,·
CCc1ccc2nc(NC(=O)C3CSC4(C)CCC(=O)N34)sc2c1 (stereo not drawn),12µM*,9%,15%,·,·
NC(N)=N/N=C/c1ccc(OCc2ccccc2)cc1,?,11%,24%,·,·
O=c1c2ccccc2oc2ccc(NCCCn3ccnc3)cc12,1.7µM*,1.1µM*,1.4µM*,·,·
N#Cc1c(/N=C/c2cccs2)sc2c1CCC2,1.5µM*,2µM*,3.2µM*,18µM*,?
